Drawing on PubChem BioAssay (NCI), this text covers growth for 14 compounds.

SMILES strings stand for the structures. Compounds without any hit were thinned out: in the full panel of roughly 83,000, 20% have a hit.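 Single-dose data. Exposure time 48 hours. Values below 10 considered active.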 Active and inactive are the calls of the source.

The test deals with MDA-MB-468 breast. Nature of the test: NCI-60 one-dose screen, 48 h (100 = growth as untreated, 0 = no growth, -100 = all killed). Conditions: 10 µM unless noted.
Consider `C#Cc1nc(C2=C(C)C(=N\O)/C(=N/O)C2)cs1`, for which the growth is 82.6% (inactive).

As for `O=C1/C(=C/c2ccc3c(c2)OCO3)SC(=S)N1C1c2ccccc2Oc2ccccc21`, the growth was 90.4% (inactive).

In the case of `Cc1cc(O)c(C2=NN(c3ccc(S(N)(=O)=O)cc3)C(c3ccccc3Cl)C2)cc1Cl` (centres undefined), the growth is 28.9% (inactive).

Consider `CCc1nc2cc(/C=C/C(=O)NO)c(F)cc2c(=O)n1CCc1ccccc1`, for which the growth is -32.9% (active).

Consider `COc1cc(/C=N/Nc2ncnc3c2c(C)nn3-c2ccc(F)cc2)ccc1O`, for which the growth was 92% (inactive).

Take `Nc1ccc(C2=Nc3cccc4cccc(c34)S2)cc1`: the growth was 0.26% (active).

For `COc1ccc(C(=O)/C=C/c2cn(-c3ccccc3)nc2-c2cccc(Nc3ccnc4cc(Cl)ccc34)c2)cc1`, the growth is 75.7% (inactive).

As for `CC(=O)c1cc2c(N)c(C(=O)Nc3cncc4ccccc34)sc2nc1C`, the growth is 97% (inactive).

Take `C=C(C)[C@@H]1CC[C@]2(C)CC[C@]3(C)[C@H](CC[C@@H]4[C@@]5(C)CCCNC(C)(C)[C@@H]5CC[C@]43C)[C@@H]12`: the growth is 26.2% (inactive).

`COc1cc(OC)c2c(c1)c1nc3cc(C)c(C)cc3nc1n2CCN(C)C`: the growth is 117% (inactive).

In the case of `O=C(NCCCNc1cc(-c2cn(-c3ccccc3)nc2-c2cccc(O)c2)ccn1)Nc1ccc(F)cc1`, the growth was -19.4% (active).

Regarding `COc1ccc(C(=O)c2nc3ccccc3n2CC(=O)c2ccc(F)cc2)cc1`, the growth was 55% (inactive).

Consider `C=C(C)[C@@H]1C/C=C(/C=O)CC[C@@H]2O[C@@]2(C)CC/C=C(\C)CC1`, for which the growth was 118% (inactive).

Take `Cc1cc(=O)oc2cc(OCCCOc3ccc(/C=C/C(=O)Nc4ccc(Cl)cc4)cc3)ccc12`: the growth is 73.9% (inactive).
